# Assay results published in PubChem BioAssay (Tox21).
# Inconclusive results are not listed. A call without a number means that no potency is given here. The source made the active and inactive calls. Unless noted, the call rests on the fitted dose curve; in most records, active means well fitted curve in the direction sought with a large enough effect in the repeat runs; inconclusive means weak or mixed curves; inactive means no such curve, though single readings can be large; an effect the other way counts as inactive or inconclusive.
# Columns and labels:
# [1] = qHTS assay to identify small molecule antagonists of the glucocorticoid receptor (GR) signaling pathway - cell viability counter screen (AID 720693); further: nearly all actives have a fitted effect of over 55% in size
# [2] = qHTS assay for identifying genotoxic compounds that show differential cytotoxicity against isogenic chicken DT40 cell lines with known DNA damage response pathways - wild type cell line (AID 743012); further: nearly all actives have a fitted effect of over 60% in size; further: potency means the concentration at half of the fitted maximal effect
# How it was run: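 300 wt DT40 cells/well; cpd (DMSO) pintool-transferred after ~0.5 h at 37 C/5% CO2; 40 h incubation; CellTiter-Glo added, 30 min RT; luminescence read.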
# [3] = qHTS assay to identify small molecule antagonists of the androgen receptor (AR) signaling pathway - cell viability counter screen (AID 743033; further: nearly all actives have a fitted effect of over 45% in size)
# [4] = qHTS assay to identify small molecule antagonists of the androgen receptor (AR) signaling pathway using the MDA cell line - cell viability counter screen (AID 743041; further: nearly all actives have a fitted effect of over 45% in size)
# How it was run: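 Viability read by CellTiter-Fluor fluorescence in the same wells as the antagonist screen, added after 15.5 h of a 16 h, 37C exposure. Human breast carcinoma MDA-kb2 AR-luc cells, compounds co-dosed with agonist R1881.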
# [5] = qHTS assay for identifying genotoxic compounds that show differential cytotoxicity against isogenic chicken DT40 cell lines with known DNA damage response pathways - Rad54/Ku70 mutant cell line (AID 743015); further: nearly all actives have a fitted effect of over 60% in size; further: potency means the concentration at half of the fitted maximal effect
# [6] = target: Androgen receptor (Homo sapiens) (UniProt P10275); assay: qHTS assay to identify small molecule agonists of the androgen receptor (AR) signaling pathway (AID 743036; active means well fitted activation curve with a large enough effect in the signal ratio in the repeat runs, with a control signal flat, not every such curve was filed as active; the % refers to the signal ratio)
# Androgen receptor (Homo sapiens), sequence (P10275 whole entry, looked up): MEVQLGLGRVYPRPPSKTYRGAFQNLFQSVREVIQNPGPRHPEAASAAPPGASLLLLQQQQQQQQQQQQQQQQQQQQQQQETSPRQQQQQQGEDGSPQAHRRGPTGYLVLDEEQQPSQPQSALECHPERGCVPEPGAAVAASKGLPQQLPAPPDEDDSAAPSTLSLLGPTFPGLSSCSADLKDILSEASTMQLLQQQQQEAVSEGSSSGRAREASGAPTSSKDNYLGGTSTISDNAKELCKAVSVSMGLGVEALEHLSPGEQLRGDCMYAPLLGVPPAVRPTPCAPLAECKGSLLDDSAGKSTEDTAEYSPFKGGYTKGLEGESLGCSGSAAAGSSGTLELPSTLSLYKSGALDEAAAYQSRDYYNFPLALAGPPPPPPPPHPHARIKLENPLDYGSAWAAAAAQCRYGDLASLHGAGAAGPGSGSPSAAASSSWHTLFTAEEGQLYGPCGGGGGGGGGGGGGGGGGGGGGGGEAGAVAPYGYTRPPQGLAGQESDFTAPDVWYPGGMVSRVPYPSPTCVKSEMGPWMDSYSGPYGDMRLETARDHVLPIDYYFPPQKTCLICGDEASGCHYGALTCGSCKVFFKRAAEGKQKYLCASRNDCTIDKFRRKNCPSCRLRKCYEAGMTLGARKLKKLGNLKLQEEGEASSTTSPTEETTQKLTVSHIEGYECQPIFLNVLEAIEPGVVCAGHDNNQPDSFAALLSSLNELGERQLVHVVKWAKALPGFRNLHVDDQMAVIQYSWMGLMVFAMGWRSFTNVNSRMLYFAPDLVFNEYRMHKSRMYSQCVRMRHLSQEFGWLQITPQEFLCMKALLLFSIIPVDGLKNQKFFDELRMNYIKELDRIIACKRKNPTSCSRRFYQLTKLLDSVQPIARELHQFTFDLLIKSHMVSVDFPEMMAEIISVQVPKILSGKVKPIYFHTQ
# How it was run: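 HEK293 cells stably carrying a UAS-driven beta-lactamase reporter (GeneBLAzer AR-UAS-bla-GripTite) were plated at 2,000 cells/well, rested 4 h at 37C, then exposed to compounds in DMSO for 16 h. LiveBLAzer B/G FRET substrate was added for 2 h at room temperature; fluorescence read.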
# [7] = target: Androgen receptor (Homo sapiens) (UniProt P10275); assay: qHTS assay to identify small molecule agonists of the androgen receptor (AR) signaling pathway using the MDA cell line (AID 743040; further: nearly all actives have a fitted effect of over 20% in size)
# How it was run: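 Luciferase agonist assay: 16 h compound exposure at 37C without CO2 in MDA-kb2 AR-luc cells, whose MMTV promoter responds to both AR and GR. Luminescence measured after 30 min room-temperature incubation with ONE-Glo.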
# [8] = target: Androgen receptor (Homo sapiens) (UniProt P10275); assay: qHTS assay to identify small molecule antagonists of the androgen receptor (AR) signaling pathway using the MDA cell line (AID 743042; further: nearly all actives have a fitted effect of over 55% in size)
# How it was run: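 Antagonist mode: compounds plus R1881 agonist added to MDA-kb2 AR-luc cells, incubated 16 h at 37C. Luciferase reporter luminescence quantified, with multiplexed CellTiter-Fluor readout for cell viability.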
# [9] = qHTS assay for identifying genotoxic compounds that show differential cytotoxicity against isogenic chicken DT40 cell lines with known DNA damage response pathways - Rev3 mutant cell line (AID 743014); further: nearly all actives have a fitted effect of over 55% in size; further: potency means the concentration at half of the fitted maximal effect
# [10] = target: Androgen receptor (Homo sapiens) (UniProt P10275); assay: qHTS assay to identify small molecule antagonists of the androgen receptor (AR) signaling pathway (AID 743035; active means well fitted inhibition curve with a large enough effect in the signal ratio in the repeat runs, not every such curve was filed as active; the % refers to the signal ratio; further: potency means the concentration at half of the fitted maximal effect)
# How it was run: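 In this cell-based reporter screen, compounds were tested in concentration series against R1881-activated HEK293 cells expressing beta-lactamase under UAS control; after 16 h at 37C, FRET substrate was added and fluorescence read 2 h later.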
smiles,measurement,setting,value
CC(C1CC1)C(O)(Cn1cncn1)c1ccc(Cl)cc1 (stereo not given),Potency,[1],inactive
same,Potency,[2],48.3 µM (active)
same,Potency,[3],inactive
same,Potency,[4],inactive
CCOP(=S)(OCC)SCSc1ccc(Cl)cc1,Potency,[1],inactive
same,Potency,[2],inactive
same,Potency,[5],inactive
same,Potency,[3],inactive
same,Potency,[4],inactive
COc1ccc2c(c1OC)CN1CCc3cc4c(cc3C1C2)OCO4 (stereo not given),Potency,[1],inactive
same,Potency,[2],11.4 µM (active)
same,Potency,[3],inactive
same,outcome,[6],inactive
same,Potency,[7],inactive
same,Potency,[4],inactive
same,outcome,[8],inactive
Cc1ncc(CNC(=O)N(CCCl)N=O)c(N)n1,Potency,[1],inactive
same,Potency,[2],inactive
same,Potency,[5],inactive
same,Potency,[3],inactive
same,Potency,[4],inactive
COc1cc(C[C@@H](C)N)c(OC)cc1C,Potency,[1],inactive
same,Potency,[9],inactive
same,Potency,[5],inactive
same,Potency,[3],inactive
same,Potency,[4],inactive
CCOc1nc(C(Cl)(Cl)Cl)ns1,Potency,[1],inactive
same,Potency,[9],inactive
same,Potency,[5],inactive
same,Potency,[3],inactive
same,Potency,[4],inactive
CC(C)(C)OC(=O)c1ncn2c1[C@@H]1CCCN1C(=O)c1c(Br)cccc1-2,Potency,[1],inactive
same,Potency,[2],26.6 µM (active)
same,Potency,[3],inactive
same,Potency,[4],inactive
COC(=O)c1c(C(F)F)nc(C(F)(F)F)c(C2=NCCS2)c1CC(C)C,Potency,[1],inactive
same,Potency,[9],61.1 µM (active)
same,Potency,[3],inactive
same,Potency,[10],inactive
same,outcome,[6],inactive
same,Potency,[7],inactive
same,Potency,[4],inactive
same,outcome,[8],inactive
O=C(Oc1ccc(Br)cc1)N1CCN2CCC1CC2,Potency,[1],inactive
same,Potency,[9],54.5 µM (active)
same,Potency,[5],61.1 µM (active)
same,Potency,[3],inactive
same,Potency,[4],inactive
CCCCP(CCCC)CCCC,Potency,[1],inactive
same,Potency,[2],inactive
same,Potency,[3],inactive
same,Potency,[4],inactive
CC(=O)Nc1cc([As](=O)(O)O)ccc1O,Potency,[1],inactive
same,Potency,[2],inactive
same,Potency,[4],inactive
O=CNC(N1CCN(C(NC=O)C(Cl)(Cl)Cl)CC1)C(Cl)(Cl)Cl (stereo not given),Potency,[1],inactive
same,Potency,[9],61.1 µM (active)
same,Potency,[3],inactive
same,Potency,[10],6.16 µM (active)
same,outcome,[6],inactive
same,Potency,[7],inactive
same,Potency,[4],inactive
same,outcome,[8],inactive
C1CCC(C2CCCCC2)CC1,Potency,[1],inactive
same,Potency,[9],54.5 µM (active)
same,Potency,[3],inactive
CCC(C)n1c(=O)[nH]c(C)c(Br)c1=O (stereo not given),Potency,[1],inactive
same,Potency,[2],inactive
same,Potency,[5],inactive
same,Potency,[3],inactive
same,Potency,[4],inactive
CS(=O)(=O)c1cc(C(F)(F)F)ccc1C(=O)c1cnoc1C1CC1,Potency,[1],inactive
same,Potency,[2],inactive
same,Potency,[3],inactive
same,Potency,[4],inactive
CCOC(=O)N(C)C(=O)CSP(=S)(OCC)OCC,Potency,[1],inactive
same,Potency,[2],30.6 µM (active)
same,Potency,[5],24.3 µM (active)
same,Potency,[4],inactive
ClCC(Cl)Cl,Potency,[1],inactive
same,Potency,[9],inactive
same,Potency,[5],inactive
same,Potency,[3],inactive
same,Potency,[4],inactive
Cc1cc(C)c(C(=O)P(=O)(C(=O)c2c(C)cc(C)cc2C)c2ccccc2)c(C)c1,Potency,[1],inactive
same,Potency,[2],inactive
same,Potency,[5],inactive
same,Potency,[3],inactive
same,Potency,[4],inactive
CCCSP(=O)(OCC)Oc1ccc(Br)cc1Cl (stereo not given),Potency,[1],inactive
same,Potency,[9],33.3 µM (active)
same,Potency,[5],29.7 µM (active)
same,Potency,[3],inactive
same,Potency,[4],inactive
Cc1cc(C)nc(Nc2ccccc2)n1,Potency,[1],inactive
same,Potency,[2],inactive
same,Potency,[3],inactive
same,Potency,[4],inactive
O=[N+]([O-])c1cccc2cccnc12,Potency,[1],inactive
same,Potency,[3],inactive
same,Potency,[4],inactive
OC(c1ccc(F)cc1)(c1cncnc1)c1ccccc1Cl (stereo not given),Potency,[1],inactive
same,Potency,[9],30.6 µM (active)
same,Potency,[3],inactive
same,Potency,[4],inactive
O=NN1CCCCC1,Potency,[2],inactive
same,Potency,[9],inactive
same,Potency,[5],inactive
same,Potency,[3],inactive
same,Potency,[10],inactive
same,outcome,[6],inactive
same,Potency,[7],inactive
same,Potency,[4],inactive
same,outcome,[8],inactive
CC(C=O)Cc1ccc2c(c1)OCO2 (stereo not given),Potency,[2],inactive
same,Potency,[5],inactive
same,Potency,[3],inactive
same,Potency,[4],inactive
CCc1cc2c(s1)-n1c(C)nnc1CN=C2c1ccccc1Cl,Potency,[1],inactive
same,Potency,[9],inactive
same,Potency,[3],inactive
same,Potency,[4],inactive
Cc1ncc2n1-c1ccc(Cl)cc1C(c1ccccc1F)=NC2,Potency,[1],inactive
same,Potency,[9],inactive
same,Potency,[3],inactive
same,Potency,[4],inactive
CCC(C)(C)c1cc(-n2nc3ccccc3n2)c(O)c(C(C)(C)CC)c1,Potency,[2],inactive
same,Potency,[9],inactive
same,Potency,[5],inactive
same,Potency,[3],inactive
same,Potency,[10],inactive
same,outcome,[6],inactive
same,Potency,[7],inactive
same,Potency,[4],inactive
same,outcome,[8],inactive
N#CCCC#N,Potency,[2],inactive
same,Potency,[9],inactive
same,Potency,[5],inactive
same,Potency,[3],inactive
same,Potency,[4],inactive
COP(=S)(OC)Oc1ccc(S(N)(=O)=O)cc1,Potency,[1],inactive
same,Potency,[5],inactive
same,Potency,[3],inactive
same,Potency,[4],inactive
CC1(C(=O)Nc2ccc(O)c(Cl)c2Cl)CCCCC1,Potency,[2],68.6 µM (active)
same,Potency,[9],61.1 µM (active)
same,Potency,[5],61.1 µM (active)
same,Potency,[3],inactive
same,Potency,[4],inactive
COC(=O)c1ccccc1S(=O)(=O)NC(=O)N(C)c1nc(C)nc(OC)n1,Potency,[1],inactive
same,Potency,[9],inactive
same,Potency,[3],inactive
same,Potency,[4],inactive
CC1CCCCC1NC(=O)Nc1ccccc1 (stereo not given),Potency,[1],inactive
same,Potency,[3],inactive
same,Potency,[4],inactive
CCOP(=S)(OCC)Oc1nc(Cl)n(C(C)C)n1,Potency,[1],inactive
same,Potency,[9],68.6 µM (active)
same,Potency,[3],inactive
same,Potency,[4],inactive
[Cl][Sn]([Cl])([Cl])[Cl],Potency,[2],inactive
same,Potency,[9],inactive
same,Potency,[5],inactive
same,Potency,[3],inactive
same,Potency,[4],inactive
c1coc(-c2nc3ccccc3[nH]2)c1,Potency,[2],54.5 µM (active)
same,Potency,[9],24.3 µM (active)
same,Potency,[5],54.5 µM (active)
same,Potency,[4],inactive
CC1(C)CON(Cc2ccccc2Cl)C1=O,Potency,[1],inactive
same,Potency,[9],68.6 µM (active)
same,Potency,[3],inactive
same,Potency,[4],inactive
O=C(O)C(Br)CBr (stereo not given),Potency,[1],inactive
same,Potency,[5],inactive
same,Potency,[3],inactive
same,Potency,[4],inactive
CCCSP(=S)(OCC)Oc1ccc(Cl)cc1Cl (stereo not given),Potency,[1],inactive
same,Potency,[5],61.1 µM (active)
same,Potency,[3],inactive
same,Potency,[4],inactive
CC(COc1ccc(Oc2ccccc2)cc1)Oc1ccccn1 (stereo not given),Potency,[1],inactive
same,Potency,[3],inactive
same,outcome,[6],inactive
same,Potency,[7],inactive
same,Potency,[4],inactive
same,outcome,[8],inactive
CC(=O)[C@H]1CC[C@H]2[C@@H]3CC[C@H]4C[C@H](O)CC[C@]4(C)[C@H]3C(=O)C[C@]12C,Potency,[1],inactive
same,Potency,[3],inactive
same,Potency,[4],inactive
ClC(Cl)Br,Potency,[2],inactive
same,Potency,[9],inactive
same,Potency,[5],inactive
same,Potency,[3],inactive
same,Potency,[4],inactive
COC(=O)C1=CCCN(C)C1,Potency,[2],inactive
same,Potency,[3],inactive
same,Potency,[4],inactive
Nc1n[nH]c(N)n1,Potency,[1],inactive
same,Potency,[9],inactive
same,Potency,[3],inactive
same,Potency,[4],inactive
Clc1cccc(N2CCNCC2)c1,Potency,[1],inactive
same,Potency,[3],inactive
same,Potency,[4],inactive
CSc1nc(N=[N+]=[N-])nc(NC(C)C)n1,Potency,[1],inactive
same,Potency,[9],61.1 µM (active)
same,Potency,[3],inactive
same,Potency,[4],inactive
COP(=S)(OC)Oc1c(Cl)cc(C)cc1Cl,Potency,[1],inactive
same,Potency,[3],inactive
same,Potency,[4],inactive
CC(C)CC(N(C)C)C1(c2ccc(Cl)cc2)CCC1 (stereo not given),Potency,[1],inactive
same,Potency,[9],inactive
same,Potency,[3],inactive
same,Potency,[4],inactive
C[C@]1(O)CC[C@H]2[C@@H]3CCC4=CC(=O)CC[C@]4(C)[C@@]3(F)[C@@H](O)C[C@@]21C,Potency,[1],inactive
same,Potency,[9],inactive
same,Potency,[3],inactive
same,Potency,[4],inactive
CC(Oc1ccc(Oc2ncc(C(F)(F)F)cc2Cl)cc1)C(=O)O (stereo not given),Potency,[9],68.6 µM (active)
same,Potency,[7],inactive
C=CCC1=C(C)[C@@H](OC(=O)[C@@H]2[C@@H](C=C(C)C)C2(C)C)CC1=O,Potency,[2],15.4 µM (active)
same,Potency,[9],24.3 µM (active)
same,Potency,[5],15.4 µM (active)
same,Potency,[3],inactive
COc1cc(OC)nc(NC(=O)NS(=O)(=O)c2ncccc2C(=O)N(C)C)n1,Potency,[2],inactive
same,Potency,[9],inactive
same,Potency,[5],inactive
same,Potency,[3],inactive
same,Potency,[4],inactive
CC(CCc1ccccc1)NC(C)C(O)c1ccc(O)cc1 (stereo not given),Potency,[1],inactive
same,Potency,[5],inactive
same,Potency,[4],inactive
CCCSC(=O)Cl,Potency,[1],inactive
same,Potency,[9],inactive
same,Potency,[3],inactive
same,Potency,[4],inactive
COC(=O)C(C)Oc1ccc(Oc2ccc(Cl)cc2Cl)cc1 (stereo not given),Potency,[1],inactive
same,Potency,[5],68.6 µM (active)
same,Potency,[3],inactive
same,Potency,[4],inactive
OC(Cn1cncn1)(c1ccc(F)cc1)c1ccccc1F (stereo not given),Potency,[1],inactive
same,Potency,[3],inactive
same,Potency,[4],inactive
